LmPK inhibitor = blocks Leishmania mexicana pyruvate kinase activity; Q27686; purified LmPK, Kinase-Glo ATP luminescence, 1 h; Potency, µM (doses to about 57.5 µM), inactives show at the top dose activity change, negative = inhibition, most hits filed as inhibitors; 290,000 tested, 0.37% active; AID 1721; note: potency is the fitted concentration of half-maximal effect; % is set by controls: 0 for no effect and ±100 for the full control effect
Target sequence (Q27686 whole entry, looked up): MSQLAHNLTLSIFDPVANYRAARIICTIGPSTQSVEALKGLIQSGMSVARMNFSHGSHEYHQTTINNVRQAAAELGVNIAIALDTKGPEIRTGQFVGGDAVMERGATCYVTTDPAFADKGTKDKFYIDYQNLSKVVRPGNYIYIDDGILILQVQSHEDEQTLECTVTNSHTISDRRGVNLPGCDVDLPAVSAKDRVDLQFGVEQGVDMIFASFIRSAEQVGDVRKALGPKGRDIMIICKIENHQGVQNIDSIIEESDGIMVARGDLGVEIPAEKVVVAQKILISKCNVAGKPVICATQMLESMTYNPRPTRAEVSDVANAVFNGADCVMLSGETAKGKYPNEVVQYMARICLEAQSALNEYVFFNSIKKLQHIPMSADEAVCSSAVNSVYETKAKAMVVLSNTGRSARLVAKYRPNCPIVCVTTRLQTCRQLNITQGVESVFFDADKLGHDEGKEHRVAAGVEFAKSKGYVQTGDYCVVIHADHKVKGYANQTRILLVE
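Purified LmPK (0.1 nM) converted ADP (0.1 mM) to ATP with PEP (0.5 mM) in imidazole buffer pH 7.2 with KCl and MgCl2, 1 h at room temperature. ATP was read by Kinase-Glo luminescence; data normalized to uninhibited and no-enzyme controls.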
Tb PYK inh = blocks Trypanosoma brucei pyruvate kinase | TbPYK enzyme, Kinase-Glo Plus ATP luminescence, 45 min | Q57TT1 | 410,000 tested, 0.12% active | Potency, µM (doses to about 76.8 µM), inactives show at the highest dose activity, negative = inhibition, actives largely listed as inhibitors | AID 624173; note: potency is the fitted concentration of half-maximal effect; % is set by controls: 0 for no effect and ±100 for the full control effect; nearly all actives have a fitted effect of over 50% in size
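Enzyme and substrate buffer are dispensed first and compound is pin-transferred. ADP at 130 uM final then starts the reaction, which runs 45 min at room temperature. Detection reagent is added for 10 min before luminescence is imaged.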
CHX counter = counter-screen hit for Shiga toxin inhibitors, cycloheximide. cell reporter, cycloheximide protein synthesis inhibition counterscreen. max response, %. 300,000 tested, 12% active. AID 2314; in the data active = max response mostly above about 13%, no sharp cut-off; inactive = mostly below about 14%; note: read at 38.3 µM for the half of the compounds with a filed dose; 0% is about no effect
Shiga toxin inh = Shiga toxin inhibition; 290,000 tested, 9.2% active; Vero cells, Shiga toxin protein synthesis inhibition reporter; AID 2315; inhibition, % at 38.7 µM; in the data active = inhibition mostly above about 28%, no sharp cut-off; inactive = mostly below about 43%; note: 0% is about no effect
Sm TGR block = inhibitors of Schistosoma mansoni thioredoxin glutathione reductase | purified TGR, DTNB reduction, TNB absorbance 405 nm | Potency, µM (series often up to 114 µM), for inactives: at the top dose activity change, negative = inhibition, usual class: inhibitors | 360,000 tested, 3% active; note: potency is the fitted concentration of half-maximal effect; % is set by controls: 0 for no effect and ±100 for the full control effect; nearly all actives have a fitted effect of over 60% in size
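Kinetic colorimetric format: TGR-catalysed, NADPH-driven DTNB reduction monitored via TNB absorbance. Enzyme dispensed at 20 nM; compound exposure 15 min at room temperature before reaction start.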
FBPA Giardia inh = blocks Giardia fructose-bisphosphate aldolase activity. A8B2U2. purified Giardia FBPA. Potency, µM (titrated, usually from 59.6 µM), without a hit: at the highest dose activity, negative = inhibition, actives largely listed as inhibitors. 290,000 tested, 0.71% active. AID 2451; note: potency is the fitted concentration of half-maximal effect; % is set by controls: 0 for no effect and ±100 for the full control effect; nearly all actives have a fitted effect of over 55% in size
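Giardia FBPA (40 nM reagent) was preincubated 10 min at RT with compound (up to 57.5 uM final), then substrate plus GAPDH/TPI/NAD/arsenate coupling system with diaphorase/resazurin was added; resorufin fluorescence (525/598 nm) was read after 20 min.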
* hit, by the source's call; ? = inconclusive; / = no result given; + = active, no number; [ ] = another dose, or the depositor's remark. This excerpt belongs to a sample that is enriched for hits. Unless noted, calls come from the whole dose curve; as a rule, active = well fitted curve in the direction sought with a large enough effect; inconclusive = small, poorly fitted or top-dose-only effect, or another doubt; inactive = no such curve, though single readings can be large; an effect the other way counts as inactive or inconclusive.

SMILES	LmPK inhibitor	Tb PYK inh	CHX counter	Shiga toxin inh	Sm TGR block	FBPA Giardia inh
CC(Cc1ccsc1)NC(=O)CCc1nnc(CCc2ccccc2)o1 (centres undefined)	0%	-4%	1	-2	3%	0%
Cc1ccc(-c2cc(NC(=O)c3ccccc3Cl)on2)cc1	/	-2%	/	/	0%	/
O=C(CCNC(=O)c1ccc([N+](=O)[O-])cc1)NCc1cccs1	/	7%	/	/	/	/
Fc1cccc(NC(=S)NCc2ccc(Cl)cc2)c1	1%	-8%	-1	16	?	0%
COCC1CCN(C(=O)c2cc(COc3ccc(F)cc3F)on2)C1 (centres undefined)	-5%	-3%	20*	39	3%	8%
O=C(/C=C/c1ccc(-c2ccccc2)cc1)NCc1cccnc1	1%	-4%	28*	/	0%	-1%
Cc1ccc2nc(-c3ccsc3)c(Nc3ccc(Cl)cc3)n2c1	/	-5%	/	/	-1%	/
O=C(OCc1cn(-c2ccc(Cl)cc2)nn1)c1ccccc1	-3%	0%	1	18	12%	-6%
Cc1nc(NC(=O)CCc2ccccc2)sc1C	-1%	4%	40*	68*	-16%	-1%
CC(/C=N/NC(=O)C(O)c1ccccc1)=C\c1ccccc1 (centres undefined)	-1%	0%	14*	45*	-3%	1%
COc1ccc(Oc2ncc3nc(CCc4ccccc4)c(=O)n(C4CC4)c3n2)cc1	/	-5%	/	/	/	-3%
COc1cc(C(=O)NCC(c2cccs2)S(=O)(=O)c2ccc(F)cc2)cc(OC)c1OC (centres undefined)	/	1%	/	/	-20%	/
O=C(CCN1C(=O)C2C3C=CC(C3)C2C1=O)NCCc1ccccc1Cl (centres undefined)	-3%	-6%	14*	28*	-4%	5%
Cc1ccc(-c2nc3c(c(=O)[nH]c(=O)n3Cc3ccccc3)n2C)o1	-14%	-15%	14	25	3.5µM*	-23%
O=C(O)/C=C/C(=O)Nc1ccc(SC(F)(F)F)cc1	0%	3%	6	12	-14%	25%
Cc1nn(C(=O)c2ccc(Cl)cc2)c(C)c1S(=O)(=O)N1CCCCCC1	/	1%	/	/	-10%	/
O=C(COC(=O)COc1ccccc1)Nc1ccc2c(c1)OCCO2	/	21%	/	/	/	/
COc1ccc2[nH]c(=O)c(-c3nnn(-c4ccccc4)n3)cc2c1	4%	1%	2	24	?	-5%
C/C(=N\NC(=O)c1ccc(Br)cc1)c1cccc(NC(=O)c2cccnc2)c1	1%	-1%	13	70	/	-2%
CC(C)c1cc(C(=O)N2CCN(C(c3ccccc3)c3ccccc3)CC2)no1	-1%	-3%	29*	32*	-17%	-3%
Cc1ccc(CNC(=O)CSc2nc3ccsc3c(=O)n2NC(=O)c2ccccc2)cc1	-5%	6%	3	32	11%	0%
CN(C)c1ccc(C(=O)n2nnc3ccccc32)cc1	-19%	-6%	57*	116*	-17%	0%
Nc1ccccc1N=Cc1ccc(-c2cccc(Cl)c2)o1	6%	12%	29*	76*	?	-17%
Cc1ccccc1C(=O)N/N=C/c1ccsc1C	-10%	-12%	81*	125*	0%	19%
c1ccc(Nc2ncnc3c2oc2ccccc23)cc1	7%	1%	66*	121*	1%	-23%
SMILES	LmPK inhibitor	Tb PYK inh	CHX counter	Shiga toxin inh	Sm TGR block	FBPA Giardia inh
O=C(NNc1nc(-c2ccccc2)cs1)c1ccco1	2%	-14%	12*	23	-1%	9%
Cc1cc(OCc2cc(C(=O)N(Cc3nccn3C)C(C)C)no2)cc(C)c1Cl	-8%	0%	26*	55*	-6%	/
COc1ccc(-c2cc([C@H]3[C@H]4C=CC[C@@H](C)[C@@H]4C(=O)N3Cc3ccccc3)ccc2F)cc1OC	-6%	3%	22*	61*	-20%	-7%
Cc1nc2cc(-c3ccc(Cl)cc3)nn2c(NCCN(C)C)c1C	-2%	-1%	60*	80*	/	-4%
CC(C)OCc1cc(CN2CCN(c3cccc(C(F)(F)F)c3)CC2)c(O)c2ncccc12	/	0%	/	/	-2%	/
O=C1C(=Cc2ccco2)CCCC1=Cc1ccco1	/	-12%	/	/	/	/
Cc1ccc(C)c(N2CCN(C(=O)CN3C(=O)COc4ccc(S(=O)(=O)N5CCOCC5)cc43)CC2)c1	/	-4%	/	/	2%	/
CCOC(=O)c1ccc(NC(=O)CCc2nc3cccnc3n2Cc2cccs2)cc1	/	0%	/	/	-13%	/
CCOC(=O)C1CCCN(C(=O)c2ccc(NC(=O)c3nsc4ccccc34)cc2)C1 (centres undefined)	/	0%	/	/	-1%	/
Cc1cc(OCC(=O)Nc2ccc(N3CCN(C)CC3)cc2)ccc1Cl	3%	-5%	38*	77*	-23%	3%
CC(C)CN1CCC(=O)N(C(CSc2ccc(Br)cc2)c2ccccc2)CC1 (centres undefined)	/	/	32	25	/	12%
C/C(CC(=O)N1CCCC1)=N\NC(=O)c1cc2ccccc2cc1O	9%	0%	14	48	?	13µM*
CO[C@H]1COC(=O)CCC[C@@H](C)[C@H](OC)COC(=O)[C@H]2CCCN2C(=O)C/C=C\[C@@H]1C	/	/	/	/	/	1%[12.9 µM]
Cc1ccc2nsnc2c1NC(=O)c1ccc(-c2cc(Cl)ccc2Cl)o1	12%	4%	-4	-12	40µM*	-25%
CC(=O)Nc1ccc(-c2csc(NC(C)c3ccccc3)n2)cc1 (centres undefined)	5%	-3%	7	4	-19%	-21%
CC(C)CN(CC(C)C)C1=N/C(=C\c2ccco2)C(=O)N1c1ccccc1	5%	2%	15	-6	6.3µM*	-3%
COc1cc(OC)c(NC(=O)Cn2c(=O)nc(-c3ccccc3)c3ccccc32)cc1Cl	/	7%	/	/	-3%	/
Cc1cc(=O)[nH]c2nnc(SCC(N)=O)n12	/	-13%	/	/	14%	/
NS(=O)(=O)OCc1ccc(C(F)(F)F)cc1	1%	7%	-3	2	-26%	3%
CCOC(=O)Nc1nc(-c2ccccc2)c(C(=O)c2ccccc2)s1	3%	-3%	2	-4	-2%	-1%
COc1cc(CN(C)Cc2ccccc2)cc(OC)c1O	7%	-1%	-1	-13	11µM*	?
